Luciferase inh: inhibitors of firefly (Photinus pyralis) luciferase. purified P. pyralis luciferase, luminescence, biochemical. P08659. 76,000 compounds, 2.5% hits. Potency, µM (titrated, usually from 115 µM), actives largely listed as inhibitors; further: nearly all actives have a fitted effect of over 65% in size
Target sequence (P08659 whole entry, looked up): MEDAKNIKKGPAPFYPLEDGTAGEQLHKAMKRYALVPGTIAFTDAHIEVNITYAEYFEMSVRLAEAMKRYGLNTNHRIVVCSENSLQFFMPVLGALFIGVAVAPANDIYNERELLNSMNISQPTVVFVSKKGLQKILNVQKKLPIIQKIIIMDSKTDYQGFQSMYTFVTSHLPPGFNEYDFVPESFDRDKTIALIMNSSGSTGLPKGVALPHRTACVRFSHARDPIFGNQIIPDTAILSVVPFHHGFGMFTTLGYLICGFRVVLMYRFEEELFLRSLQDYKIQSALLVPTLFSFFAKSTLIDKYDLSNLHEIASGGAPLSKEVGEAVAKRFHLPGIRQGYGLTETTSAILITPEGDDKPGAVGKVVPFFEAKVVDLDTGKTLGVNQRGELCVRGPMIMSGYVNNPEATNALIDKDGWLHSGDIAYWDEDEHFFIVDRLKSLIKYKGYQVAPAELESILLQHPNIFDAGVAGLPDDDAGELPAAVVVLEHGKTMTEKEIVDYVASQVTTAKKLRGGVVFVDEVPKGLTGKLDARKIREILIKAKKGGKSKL
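Luminescence read by CCD imaging after purified firefly luciferase (10nM final) was added to substrate buffer holding 10uM D-luciferin and 10uM ATP, pH 7.5, pre-dosed with compound.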
3T3 cytotox: NIH 3T3 cell cytotoxicity; NIH 3T3 viability, CellTiter-Glo ATP luminescence, 48-72 h; Potency, µM (titrated, usually from 96.7 µM), inactives show top-dose activity change, negative = cytotoxicity, usual class: inhibitors; 94,000 compounds, 4.3% hits; further: nearly all actives have a fitted effect of over 55% in size
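Cells were seeded at 400 per well, treated with pin-transferred compound, and kept 48 or 72 hr at 37 °C before CellTiter-Glo addition and luminescence imaging of cellular ATP.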
SNCA expr inh: reduces expression of the alpha-synuclein gene | Potency, µM (doses to about 57.2 µM), without a hit: top-dose activity change, negative = inhibition, actives largely listed as inhibitors | HEK-293 SNCA-luciferase knock-in, luminescence, 24 h | 140,000 compounds, 0.17% hits;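 further: plate controls were DMSO cells for no effect and cell-free wells for full effect; nearly all actives have a fitted effect of over 45% in size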
NPR1 antag: blocks ANP-stimulated signaling of human Npr1 receptor. HEK293 hNpr1 GloSensor cGMP, ANP-stimulated luminescence. 76,000 compounds, 1.6% hits. Potency, µM (top dose mostly 46.3 µM), without a hit: at the top dose activity change, negative = inhibition, usual class: inhibitors; calls by dose curve; further: nearly all actives have a fitted effect of over 60% in size
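HEK293 cells stably expressing human Npr1 and cGMP GloSensor pGS-40F, loaded 2 h with 2% GloSensor reagent, given compound 30 min at room temperature. Luminescence read before and 20 min after 0.1 nM hNppA.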
HEK cytotox: cytotoxic compounds in HEK 293 cells | HEK 293 viability, ATP luminescence (CellTiter-Glo), 48-72 h | 94,000 compounds, 6.6% hits | Potency, µM (highest dose often 115 µM), without a hit: at the highest dose activity change, negative = cytotoxicity, hits mostly inhibitors; further: nearly all actives have a fitted effect of over 60% in size
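HEK 293 cells at 250 cells/well were exposed to compounds by pintool transfer for 48 or 72 hr at 37 degree Celsius, 5% CO2. Viability was read as ATP-coupled luminescence with CellTiter-Glo after 10 min at room temperature.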
HEK293 viab: cell viability loss counter-screen | Potency, µM (doses to about 57.1 µM), inactives show at the top dose activity change, negative = cytotoxicity, most hits filed as cytotoxic | AID 1671193 | 150,000 compounds, 0.12% hits | HEK-293-SNCA-luc viability, GF-AFC fluorescence, 24 h;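 further: 0% = DMSO-treated cells and -100% = medium-only wells without cells; nearly all actives have a fitted effect of over 30% in size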
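HEK-293-SNCA-luc cells (1500/well) plated 24 h, then exposed 24 h to a dilution series; GF-AFC added 30 min at 37C, fluorescence 405/540 nm; normalised to medium-only and DMSO wells, Hill fit.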
* = called active by the depositor; i = inactive; ? = inconclusive; . = not tested or not shown; ! = not confirmed by another sample; [ ] = another dose, or the depositor's remark. This is a sample that favours compounds with a hit; in the whole collection about 7.4% have one here. Unless noted, the call rests on the fitted dose curve; in most records, active means well fitted curve in the direction sought with a large enough effect; inconclusive means small, poorly fitted or top-dose-only effect, or another doubt; inactive means no such curve, though single readings can be large; an effect the other way counts as inactive or inconclusive. Unless noted, on the % scale 0 is the no-effect control and ±100 the full control effect; potency means the concentration at half of the fitted maximal effect.

SMILES	Luciferase inh	3T3 cytotox	SNCA expr inh	NPR1 antag	HEK cytotox	HEK293 viab
FC(F)(F)c1cccc(Nc2nc3nonc3nc2Nc2ccc(Cl)cc2)c1	.	.	11µM*	.	.	?
CC(C)=CCO[C@H]1CCOC[C@H]1NC(=O)CCc1ccc(=O)[nH]n1	i	-14%	-3%	9%	-3%	-5%
O=C(c1nnc(CNc2ccc(OC(F)(F)F)cc2)n1-c1ccccc1)N1CCC[C@@H]1CN1CCCC1	i	?	-4%	3%	71µM*	-1%
Cc1cc(Cl)ccc1-c1ccccc1C=O	.	112µM*	-22%[87.6 µM]	.	?	0%[87.6 µM]
CN(C)c1ccc(C(=O)N2CCCN(c3cc(-c4ccc(Cl)cc4)[nH]n3)CC2)cc1	i	?	?	?	?	-17%
O=C(Nc1cccc(F)c1)Nc1ccnn1C1CCN(C(=O)C2CCC2)CC1	i	-24%	19%	1%	-12%	4%
CC1=C[C@@H](CN2CCN(c3ncccn3)CC2)[C@H](C(C)C)C[C@H]1Cc1nnc(Cc2c[nH]c3ccccc23)o1	i	?	-24%	0%	45µM*	?
Cc1noc(C)c1CCC(=O)N(C)C1CCc2nn(CC3CC3)c(=O)n2CC1 (stereo not given)	i	-2%	8%	1%	4%	7%
CN(Cc1ccccc1)C(=O)c1ccc2c(c1)NC(C)(CNCc1ccccc1)CO2 (stereo not given)	i	89µM*	-13%[87.6 µM]	-7%[70.6 µM]	?	-9%[87.6 µM]
CCOC(=O)C1=CN(CC(=O)Nc2ccc(C)cc2C)S(=O)(=O)N=C1C	i	-26%	?	-11%	-16%	-3%
COc1ccccc1-c1cc(C(=O)NCc2c(C)cc(C)[nH]c2=O)c2c(c1)ncn2C	i	40µM*	-21%[87.6 µM]	5%[70.6 µM]	?	-27%[87.6 µM]
CCN(CC)CCOc1ccc(Nc2ncc3cc(-c4c(Cl)cccc4Cl)c(=O)n(C)c3n2)cc1	.	.	3µM*	.	.	?
COCC(=O)NC1CCC12CCN(C(=O)CC1CCCCC1)CC2 (stereo not given)	i	-20%	-19%	1%	-4%	5%
C=C(C(=O)OC)[C@@H]1CC=C2C=CC(=O)[C@H](C)[C@@]2(C)C1	.	.	.	.	.	-9%
CC(C)CNC(=O)c1ccc2c(c1)NC(C)(COc1ccc3[nH]ccc3c1)CO2 (stereo not given)	i	89µM*	-25%[87.6 µM]	-17%[70.6 µM]	?	-10%[87.6 µM]
CCOC(=O)CNC(=O)c1cc(-c2ccc(Cl)cc2)cn1C	i	-27%	-28%	-16%	-16%	12%
COC[C@@H]1CN(C(=O)c2cc3ccccc3[nH]2)C[C@H]1c1nc(C)no1	?	1%	94%	3%	i	1%
CC(=O)N1CCN(C(=O)C2CCN(c3nccc(Nc4ccc(C)cc4)n3)CC2)CC1	.	-21%	106%	.	-15%	-5%[12.5 µM]
COc1ccc(-c2ccc3ncc(Nc4ccc(CN5CCN(C)CC5)cc4)n3n2)cn1	i	?	-4%[87.6 µM]	6%[70.6 µM]	?	-16%[87.6 µM]
COc1ccc(-c2ccc3nnc(CNC(=O)c4ccc(F)c(Cl)c4)n3n2)cc1	i	-15%	-3%	1%	?	13%
OC[C@@H]1CN(CC2CC2)C[C@H]1c1nc(-c2ccncc2)no1	35µM*	-11%	71%	0%	-3%	-4%
COc1ccc(CN2CC(c3nc(Cc4cccnc4)no3)C2)c(OC)c1	i	16µM*	?	?	?	?
O=C1C(OCC2CC2)C2(CCCCC2)N1C1CCNCC1 (stereo not given)	i	-3%	?	4%	-27%	-7%
CC(C)CCN1CCOc2cc(C(=O)Nc3ccc(F)cc3)ccc2C1	i	?	7%[87.6 µM]	?	?	-25%[87.6 µM]
COc1cccc(N2C(=O)NC(=NC3CCCCC3)C23CCCN(Cc2ccsc2)C3)c1 (stereo not given)	.	40µM*	?	.	?	?
SMILES	Luciferase inh	3T3 cytotox	SNCA expr inh	NPR1 antag	HEK cytotox	HEK293 viab
CCOC(=O)N1CCC(COc2ccc3c(cnn3CC[S+](C)(=O)[O-])c2)CC1	?	79µM*	-17%[87.6 µM]	?	?	-8%[87.6 µM]
COc1ccc(CNC(=O)c2cccc3c2CCN3C(=O)c2ccc(F)cc2)cc1	i	-3%	74%	-1%	0%	-11%
C#CCNC(=O)C1CCCN(Cc2cccc(-c3cccs3)c2)C1 (stereo not given)	.	?	-2%	.	?	-6%
Cc1ccc(-n2nc(C)c([C@@H]3C=C[C@@H](NS(=O)(=O)c4cccs4)C3)c2C)cc1Cl	?	35µM*	-11%	?	45µM*	?
O=C(c1ccccc1)N1CCC2(CC1)CCN(Cc1cccs1)c1ccccc1O2	i	?	-10%	4%	?	-6%
COc1cc2nc(N3CCC(N4CCCCC4)CC3)nc(NC3CCCCCC3)c2cc1OC	.	.	.	.	.	24µM*
O=C(Cc1c[nH]c2ncc(-c3ccccc3)cc12)N1CC[S+](=O)([O-])CC1	?	?	15%[87.6 µM]	0%[70.6 µM]	-1%[172 µM]	0%[87.6 µM]
N#Cc1cccc(NC(=S)N[C@H]2CO[C@H]3[C@@H]2OC[C@@H]3n2nnnc2Oc2cccc(N3CCOCC3)c2)c1	i	-28%	-18%	0%	45µM*	-12%
Cn1ncc2c(C(=O)NC3CCC3)cc(-c3ccc(C(F)(F)F)cc3)nc21	.	35µM*	.	.	40µM*	.
CCC(CC)C(=O)N1CCc2nc(OCCOC)ccc2C1	i	-27%	30%	3%	0%	13%[12.5 µM]
Cc1ccc(-c2ccc(CCC(=O)N[C@@H]3CCOC[C@H]3OCC(=O)O)o2)cc1	25µM*	-1%	-12%	-2%	-11%	4%
COc1ccc(-c2ccc3c(c2)C(=O)N2CC[C@H](NS(=O)(=O)c4cccs4)[C@H]2C(=O)N3)cc1	?	?	-13%	?	22µM*	-16%
O=C(NCCn1cccc1-c1nc(-c2ccccc2)no1)c1ccc(F)c(Cl)c1	i	?	6%	-14%	45µM*	-20%
COc1ncccc1-c1ncc2c(n1)OCCN(Cc1ccccc1)C2=O	i	?	23%[87.6 µM]	-12%[70.6 µM]	-35%[172 µM]	5%[87.6 µM]
COc1ccc(-n2nc(C3CCN(Cc4ccc(C)cc4)CC3)[nH]c2=O)cc1	i	?	-7%	-14%	40µM*!	-12%
COCCNC(=O)C1CCc2sc(C(=O)N(C)C)cc2C1 (stereo not given)	i	i	5%	5%	-3%	7%

High-throughput results: PubChem, National Center for Advancing Translational Sciences (NCATS)
